The text below walks through data of PubChem BioAssay (EPA / NIEHS).

Results filed as inconclusive are left out. A structure can be active in one record and inactive in another. Active and inactive are the calls of the source. The calls were made as follows, unless noted: active = hit-call score of the fitted dose curve at least 0.9, where 1 is the maximum; inconclusive = response in the unintended direction; inactive = score below 0.9.

For orientation: AC50 means the concentration at which the activity in the assay is half-maximal.

Chain of X-box-binding protein 1 (Homo sapiens) (P17861 whole entry, looked up): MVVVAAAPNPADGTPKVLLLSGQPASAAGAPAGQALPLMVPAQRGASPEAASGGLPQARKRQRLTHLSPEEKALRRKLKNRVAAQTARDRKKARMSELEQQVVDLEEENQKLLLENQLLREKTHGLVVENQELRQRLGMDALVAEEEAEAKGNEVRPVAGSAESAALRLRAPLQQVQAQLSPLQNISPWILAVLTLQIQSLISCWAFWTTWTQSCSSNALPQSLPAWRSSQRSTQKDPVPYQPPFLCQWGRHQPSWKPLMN
Chain of Glucocorticoid receptor (Homo sapiens) (P04150 whole entry, looked up): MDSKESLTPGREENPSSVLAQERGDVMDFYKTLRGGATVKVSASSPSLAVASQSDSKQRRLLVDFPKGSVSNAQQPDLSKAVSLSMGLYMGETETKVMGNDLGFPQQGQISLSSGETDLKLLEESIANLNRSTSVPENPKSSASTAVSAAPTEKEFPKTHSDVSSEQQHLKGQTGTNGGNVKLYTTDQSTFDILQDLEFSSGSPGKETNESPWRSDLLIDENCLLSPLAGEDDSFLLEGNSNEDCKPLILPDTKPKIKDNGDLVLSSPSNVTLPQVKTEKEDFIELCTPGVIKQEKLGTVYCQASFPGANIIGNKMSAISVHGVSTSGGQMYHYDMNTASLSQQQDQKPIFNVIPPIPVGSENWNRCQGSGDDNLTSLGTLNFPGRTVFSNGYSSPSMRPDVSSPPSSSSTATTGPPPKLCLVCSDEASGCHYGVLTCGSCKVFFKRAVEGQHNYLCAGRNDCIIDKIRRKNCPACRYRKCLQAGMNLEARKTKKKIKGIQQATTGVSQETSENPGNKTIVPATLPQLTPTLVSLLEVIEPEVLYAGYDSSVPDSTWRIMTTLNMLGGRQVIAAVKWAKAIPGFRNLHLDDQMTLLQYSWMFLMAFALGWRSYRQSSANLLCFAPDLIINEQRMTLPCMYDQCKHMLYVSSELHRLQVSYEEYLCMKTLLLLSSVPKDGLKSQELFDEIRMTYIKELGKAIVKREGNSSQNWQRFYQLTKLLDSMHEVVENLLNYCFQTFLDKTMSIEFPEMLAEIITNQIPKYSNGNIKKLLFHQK

One experiment has as its target X-box-binding protein 1 (Homo sapiens) (UniProt P17861). Briefly: ATG_Xbp1_CIS: Attagene CIS-FACTORIAL HepG2 Assay for human X-box Binding Protein 1 (XBP1) (AID 2282972; active = hit-call score of the fitted dose curve at least 0.9, where 1 is the maximum; inactive = score below 0.9). The note with it: HepG2 XBP1 cis-element reporter, Attagene multiplex; actives raise or lower the signal. In outline: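 After a 24-hour chemical exposure of HepG2 cells carrying cis-regulated reporters, reporter mRNA levels are assessed. Quantification uses RT-PCR, 6-FAM labelling and capillary electrophoresis. Gain- or loss-of-signal is fitted against DMSO.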
Consider `C=Cc1ccc(O)c(OC)c1`, for which the outcome was inactive.

As to `CCOC(C)=O`, the compound was called inactive.

Consider `CCOC(=O)CN[C@@H](C(=O)N1CC[C@H]1C(=O)NCc1ccc(/C(N)=N/O)cc1)C1CCCCC1`, for which the outcome was inactive.

As for `Cc1ccc(N=Nc2c(O)ccc3ccccc23)c(C)c1`, the compound was called inactive.

For `C=COC(=O)C(C)(C)CCCCCC`, the compound was called inactive.

For `O=C(Nc1ccc(Cl)c(Cl)c1)c1cc(Cl)cc(Cl)c1O`, the AC50 is 1.72 µM (active).

As for `CCC(C)c1ccccc1O` (stereo unspecified), the result was inactive.

Consider `Cc1cc(C(=C2C=CC(=Nc3ccc(S(=O)(=O)O)cc3)C=C2)c2ccc(Nc3ccc(S(=O)(=O)O)cc3)cc2)cc(S(=O)(=O)O)c1N`, for which the outcome was inactive.

On to `CCOCCOCC`, for which the result was inactive.

Turning to `C=CC(C)(CCC=C(C)C)OC(C)=O` (stereo unspecified), the compound was called inactive.

`c1cnc2c(c1)ccc1cccnc12`: the AC50 is 158 µM (active) and the result was inactive.

Regarding `CCC(C)c1nccnc1OC` (stereo unspecified), the compound was classed as inactive.

Take `CCCCCc1ccc(O)cc1`: the compound was classed as inactive.

With `FC(F)(F)C(F)(F)C(F)(F)Br`, the compound was classed as inactive.

As for `CCCCCCCCC(C)=O`, the compound was called inactive.

Consider `Cc1cc(=O)oc2cc(O)ccc12`, for which the compound was classed as inactive.

With `Clc1ccc(Nc2nnc(Cc3ccncc3)c3ccccc23)cc1`, the call was inactive.

For `C=CC(=O)OCCC(F)(F)C(F)(F)C(F)(F)C(F)(F)C(F)(F)C(F)(F)F`, the result was inactive.

With `Oc1cccc2c(O)cccc12`, the result was inactive.

For `COc1cc(OC)nc(NC(=O)NS(=O)(=O)Nc2ccccc2C(=O)N(C)C)n1`, the compound was called inactive.

As to `OCC(F)(F)C(F)(F)C(F)(F)C(F)(F)C(F)(F)C(F)(F)C(F)(F)C(F)(F)C(F)(F)C(F)(F)C(F)(F)F`, the call was inactive.

As to `CCC(=O)C=Cc1ccc(OC)cc1`, the outcome was inactive.

Take `NC(=NCCCCCCN=C(N)/N=C(\N)Nc1ccc(Cl)cc1)/N=C(\N)Nc1ccc(Cl)cc1`: the compound was called inactive.

Take `COc1ccc(C#N)cc1`: the result was inactive.

For the compound `CC(C)(C)c1ccc(CCC=O)cc1`, the call was inactive.

On to `COCN(COC)c1nc(N(COC)COC)nc(N(COC)COC)n1`, for which the compound was called inactive.

Turning to `Oc1cc2ccccc2cc1O`, the outcome was inactive.

With `COc1cc([N+](=O)[O-])ccc1N`, the compound was classed as inactive.

As to `CC(=O)CC(C)C`, the result was inactive.

Turning to `CC(C)C=O`, the compound was classed as inactive.

As for `O=C(F)C(F)(F)C(F)(F)C(F)(F)C(=O)F`, the outcome was inactive.

Take `O=C1OC(=O)c2cc(-c3ccc4c(c3)C(=O)OC4=O)ccc21`: the call was inactive.

Regarding `CC[N+](CC)(CC)Cc1ccccc1`, the compound was classed as inactive.

In the case of `CCCCCCC(C)(C)C(=O)O`, the outcome was inactive.

On to `CC(C)(C)C1CCCCC1O` (stereo unspecified), for which the compound was classed as inactive.

`FC(F)(F)N1C(F)(F)C(F)(F)OC(F)(F)C1(F)F`: the compound was classed as inactive.

`CC1COCc2cc3c(cc21)C(C)(C)C(C)C3(C)C` (stereo unspecified): the concentration at half-maximal activity (AC50) is 73.4 µM (active).

Tested on in another experiment: not listed separately
In words: ATG_M_19_TRANS: Attagene TRANS-FACTORIAL HepG2 Assay for M19 Transcription Factor (Internal Marker) (AID 2282974). The note with it: HepG2 Attagene TRANS-FACTORIAL M19 internal marker reporter. The gist of the method: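 Transfected HepG2 (GAL4-UAS MRTUs), 24 h compound, TriZol RNA, DNase-treated RT, reporter PCR, FAM label, HpaI digest, CE fluorescence; gain vs DMSO.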
As for `C=Cc1ccc(O)c(OC)c1`, the result was inactive.

With `CCOC(C)=O`, the outcome was inactive.

For `Cc1ccc(N=Nc2c(O)ccc3ccccc23)c(C)c1`, the call was inactive.

For the compound `CCC(C)c1ccccc1O` (stereo unspecified), the call was inactive.

Regarding `C=CC(C)(CCC=C(C)C)OC(C)=O` (stereo unspecified), the result was inactive.

Take `c1cnc2c(c1)ccc1cccnc12`: the result was inactive.

Turning to `CCC(C)c1nccnc1OC` (stereo unspecified), the outcome was inactive.

`FC(F)(F)C(F)(F)C(F)(F)Br`: the call was inactive.

For the compound `CCCCCCCCC(C)=O`, the compound was classed as inactive.

As for `Cc1cc(=O)oc2cc(O)ccc12`, the compound was classed as inactive.

Regarding `Clc1ccc(Nc2nnc(Cc3ccncc3)c3ccccc23)cc1`, the outcome was inactive.

For the compound `CCC(=O)C=Cc1ccc(OC)cc1`, the call was inactive.

Regarding `CC(C)(C)c1ccc(CCC=O)cc1`, the compound was classed as inactive.

On to `Oc1cc2ccccc2cc1O`, for which the call was inactive.

On to `COc1cc([N+](=O)[O-])ccc1N`, for which the compound was classed as inactive.

In the case of `CC(=O)CC(C)C`, the call was inactive.

Regarding `CC(C)C=O`, the compound was classed as inactive.

On to `O=C1OC(=O)c2cc(-c3ccc4c(c3)C(=O)OC4=O)ccc21`, for which the result was inactive.

On to `CC(C)(C)C1CCCCC1O` (stereo unspecified), for which the compound was classed as inactive.

Tested on in a further experiment: not listed separately
In words: ATG_GAL4_TRANS: Attagene TRANS-FACTORIAL HepG2 Assay for GAL4 (Internal Marker) (AID 2282976). The note with it: HepG2 Attagene TRANS GAL4 internal marker reporter. The gist of the method: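 Background-control readout: GAL4-UAS reporter transcript in transiently transfected HepG2 cells after 24 h compound exposure. Measured by RT-PCR, 6-FAM primer extension, HpaI digest and capillary electrophoresis; gain-of-signal fit versus DMSO.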
In the case of `CCC(C)c1ccccc1O` (stereo unspecified), the compound was classed as inactive.

For the compound `CCC(C)c1nccnc1OC` (stereo unspecified), the outcome was inactive.

For the compound `Oc1cccc2c(O)cccc12`, the result was inactive.

For the compound `COc1ccc(C#N)cc1`, the call was inactive.

In the case of `CC(C)C=O`, the result was inactive.

As to `O=C(F)C(F)(F)C(F)(F)C(F)(F)C(=O)F`, the call was inactive.

The target in the next experiment is Estrogen-related receptor gamma (Homo sapiens) (UniProt P62508). Briefly: ATG_ERRg_TRANS: Attagene TRANS-FACTORIAL HepG2 Assay for human Estrogen-Related Receptor gamma (ERRg) (AID 2282977).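 Also: hits increase reporter signal over DMSO so potencies reflect activators.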 The settings on record: HepG2 Attagene TRANS reporter, ERRg transactivation. The gist of the method: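 Transfect HepG2 with multiple GAL4-UAS reporter transcription units; dose chemicals 24 h; isolate RNA, reverse-transcribe with oligo(dT), PCR-amplify, label with 6-FAM, digest with HpaI; size fragments by capillary electrophoresis. DMSO serves as negative control.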
Chain of Estrogen-related receptor gamma (Homo sapiens) (P62508 whole entry, looked up, the tested form may be a part): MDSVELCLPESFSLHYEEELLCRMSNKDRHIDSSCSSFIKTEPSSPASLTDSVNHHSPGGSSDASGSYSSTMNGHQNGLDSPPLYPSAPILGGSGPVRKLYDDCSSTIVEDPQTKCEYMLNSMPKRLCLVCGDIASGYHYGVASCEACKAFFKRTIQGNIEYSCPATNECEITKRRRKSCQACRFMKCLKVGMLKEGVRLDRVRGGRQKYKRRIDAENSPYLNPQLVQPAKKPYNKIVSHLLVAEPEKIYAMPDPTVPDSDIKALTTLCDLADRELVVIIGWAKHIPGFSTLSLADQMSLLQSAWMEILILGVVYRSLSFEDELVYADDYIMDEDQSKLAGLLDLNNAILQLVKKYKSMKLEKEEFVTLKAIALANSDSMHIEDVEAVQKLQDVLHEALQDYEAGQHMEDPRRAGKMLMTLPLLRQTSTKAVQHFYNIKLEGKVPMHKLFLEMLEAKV
As to `CCOC(=O)CN[C@@H](C(=O)N1CC[C@H]1C(=O)NCc1ccc(/C(N)=N/O)cc1)C1CCCCC1`, the outcome was inactive.

Regarding `O=C(Nc1ccc(Cl)c(Cl)c1)c1cc(Cl)cc(Cl)c1O`, the compound was classed as inactive.

Consider `CCC(C)c1ccccc1O` (stereo unspecified), for which the result was inactive.

In the case of `c1cnc2c(c1)ccc1cccnc12`, the compound was classed as inactive.

In the case of `C=CC(=O)OCCC(F)(F)C(F)(F)C(F)(F)C(F)(F)C(F)(F)C(F)(F)F`, the compound was called inactive.

With `Oc1cccc2c(O)cccc12`, the result was inactive.

Consider `CCC(=O)C=Cc1ccc(OC)cc1`, for which the outcome was inactive.

As for `CC(C)C=O`, the result was inactive.

In the case of `CC[N+](CC)(CC)Cc1ccccc1`, the compound was called inactive.

As to `CCCCCCC(C)(C)C(=O)O`, the compound was called inactive.

The next experiment has as its target Glucocorticoid receptor (Homo sapiens) (UniProt P04150). Briefly: ATG_GR_TRANS: Attagene TRANS-FACTORIAL HepG2 Assay for human Glucocorticoid Receptor (GR) (AID 2282978).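 Also: activators score as hits since higher reporter transcript over DMSO is fitted.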 The settings on record: HepG2 Attagene TRANS GR reporter, mRNA transcription. The gist of the method:
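After 24 h incubation with test chemical, transfected HepG2 cells were lysed for RNA; reporter cDNA was amplified, FAM-labelled, HpaI-digested and sized on a capillary analyser. Signal gain relative to DMSO was scored.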
Consider `CCOC(C)=O`, for which the outcome was inactive.

Regarding `CCOC(=O)CN[C@@H](C(=O)N1CC[C@H]1C(=O)NCc1ccc(/C(N)=N/O)cc1)C1CCCCC1`, the compound was called inactive.

With `Cc1ccc(N=Nc2c(O)ccc3ccccc23)c(C)c1`, the result was inactive.

As for `C=COC(=O)C(C)(C)CCCCCC`, the compound was classed as inactive.

For `O=C(Nc1ccc(Cl)c(Cl)c1)c1cc(Cl)cc(Cl)c1O`, the compound was classed as inactive.

Regarding `CCC(C)c1ccccc1O` (stereo unspecified), the result was inactive.

Regarding `Cc1cc(C(=C2C=CC(=Nc3ccc(S(=O)(=O)O)cc3)C=C2)c2ccc(Nc3ccc(S(=O)(=O)O)cc3)cc2)cc(S(=O)(=O)O)c1N`, the call was inactive.

As to `C=CC(C)(CCC=C(C)C)OC(C)=O` (stereo unspecified), the call was inactive.

Consider `c1cnc2c(c1)ccc1cccnc12`, for which the call was inactive.

Take `CCC(C)c1nccnc1OC` (stereo unspecified): the call was inactive.

For the compound `FC(F)(F)C(F)(F)C(F)(F)Br`, the compound was classed as inactive.

As to `CCCCCCCCC(C)=O`, the compound was called inactive.

Turning to `Clc1ccc(Nc2nnc(Cc3ccncc3)c3ccccc23)cc1`, the call was inactive.

On to `C=CC(=O)OCCC(F)(F)C(F)(F)C(F)(F)C(F)(F)C(F)(F)C(F)(F)F`, for which the compound was called inactive.

In the case of `Oc1cccc2c(O)cccc12`, the call was inactive.

With `COc1cc(OC)nc(NC(=O)NS(=O)(=O)Nc2ccccc2C(=O)N(C)C)n1`, the result was inactive.

As for `OCC(F)(F)C(F)(F)C(F)(F)C(F)(F)C(F)(F)C(F)(F)C(F)(F)C(F)(F)C(F)(F)C(F)(F)C(F)(F)F`, the compound was classed as inactive.

Take `CCC(=O)C=Cc1ccc(OC)cc1`: the result was inactive.

Regarding `NC(=NCCCCCCN=C(N)/N=C(\N)Nc1ccc(Cl)cc1)/N=C(\N)Nc1ccc(Cl)cc1`, the half-maximal activity concentration (AC50) was 25.3 µM (active) and the outcome was inactive.

Take `COc1ccc(C#N)cc1`: the outcome was inactive.

For `CC(C)(C)c1ccc(CCC=O)cc1`, the result was inactive.

On to `Oc1cc2ccccc2cc1O`, for which the outcome was inactive.

In the case of `CC(C)C=O`, the outcome was inactive.

As to `CC[N+](CC)(CC)Cc1ccccc1`, the compound was called inactive.

As to `CC(C)(C)C1CCCCC1O` (stereo unspecified), the result was inactive.

Turning to `FC(F)(F)N1C(F)(F)C(F)(F)OC(F)(F)C1(F)F`, the compound was called inactive.

Consider `CC1COCc2cc3c(cc21)C(C)(C)C(C)C3(C)C` (stereo unspecified), for which the compound was classed as inactive.
